Laboratory results taken from PubChem BioAssay (NCI).
This is part of a sample that, as a whole, favours compounds with a hit. Of some 83,000 tested, about 20% had one in any assay.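 Values shown are percent growth following 48 h exposure of cells in 96-well plates to a single concentration of compound; below 10 was considered active.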 Calls of active or inactive are those of the source.

These compounds were tested on BT-549 breast (assay: NCI-60 one-dose screen, 48 h (100 = growth as untreated, 0 = no growth, -100 = all killed)). Settings: 10 µM unless noted.
Method: Growth inhibition of the BT-549 human tumor cell line is measured as a screen for anti-cancer activity. Cells are grown in 96 well plates and exposed to the test compound for 48 hours. Compounds are tested at a single concentration, which is 10^-5 M for most compounds. The reported endpoint is percent growth (GI% or GIPRCNT), where numbers from 0 - 100% represent growth inhibition, and numbers from -100% - 0 represent cell death. For example, a value of 40 represents 60% growth inhibition. A value of 0 means no net growth occurred over the course of the experiment. A value of -40 indicates 40% of cells at the beginning of the experiment died by the end of the experiment. A value of -100 means all cells are dead at the end of the experiment.
NCI-60 Human Tumor Cell Lines Screen was performed using the standard one-dose NCI protocol, which is described in more detail at https://dtp.cancer.gov/discovery_development/nci-60/default.htm.
Compounds with GIPRCNT values below 10 were considered active. Activity score was based on GIPRCNT using the following formula: […]
Score is 0 for GIPRCNT values of 100 or above, 50 for GIPRCNT values of 0, and 100 for GIPRCNT values of -100.
`O=C1CCC(NC(=S)Nc2ccccc2)N1` (stereo not given) was tested, and the growth was 114% (inactive). In the case of `NC(=O)c1cccc(-n2ccc3cc(NC(=O)Nc4cc(C(F)(F)F)cc(C(F)(F)F)c4)ccc32)n1`, the growth is reported as 74.4% (inactive). In the case of `COc1cccc(NC(=O)c2cccc(-c3cc(=O)c4c(OC)c(OC)c(OC)cc4o3)c2)c1`, the growth is reported as 54.2% (inactive). With `C=CCn1c(SCC(=O)Nc2ccc(C(=O)/C=C/c3cc(OC)c(OC)c(OC)c3)cc2)nnc1-c1cc(-c2ccc(S(C)(=O)=O)cc2)nc2ccccc12` the growth was 79.4% (inactive). For `COc1ccc(C2CC(n3nnnc3-c3ccccc3)=NN2)cc1` (stereo not given), the growth was 81.4% (inactive). `COc1ccccc1/C=N/NC1=NC2C(N1)N(C)C(=O)N2C` (stereo not given) was tested, and the growth was 101% (inactive). For `CC1=CC2(C)/C=C(C)/C=C\CC(O)/C=C3/C=CC(=C4C(=O)OC2(CC1C)C4=O)OC3` (stereo not given), the growth was -17.1% (active). For `[2H]C1([2H])NC([2H])([2H])C([2H])([2H])N(c2ccc(Nc3ncc4cc(C(=O)N(C)C)n(C5CCCC5)c4n3)nc2)C1([2H])[2H]`, the growth was 92.9% (inactive). In the case of `COc1ccc(-c2nc(N/N=C/c3ccco3)nc(N3CCOCC3)c2C#N)cc1`, the growth is reported as 78.5% (inactive). In the case of `CC1=NNC(=O)C1CCC(=O)N/N=C(\C)c1ccc2ccccc2c1` (stereo not given), the growth is reported as 118% (inactive). For `Fc1cc(C2=NNC(c3ccc[nH]3)C2)ccc1-n1ccc(C(F)(F)F)n1` (stereo not given), the growth was 92.3% (inactive). `O=C(Nc1nc(-c2ccccc2Cl)cs1)c1cc(-c2ccccc2)nc2ccc(Cl)cc12` was tested, and the growth was 11.8% (inactive). For `O=C(N/N=C/c1cccnc1)c1ccccc1Nc1cccc(C(F)(F)F)c1`, the growth was 80.7% (inactive). `CN(C)CCCn1c2c(c3ccc(-c4ccn[nH]4)cc3c1=O)C(=O)c1ccccc1-2` was tested, and the growth was 56.1% (inactive). `COc1ccccc1/C=C1\COc2ccc(-c3ccccc3)cc2C1=O` was tested, and the growth was 12% (inactive). In the case of `O=C1Nc2cc(-c3ccncc3)ccc2/C1=C/c1ccc[nH]1`, the growth is reported as 24.4% (inactive). With `O=C(O)c1cn(C2CC2)c2cc(N3CCN(C(=O)C[n+]4cccc5ccccc54)CC3)c(F)cc2c1=O` the growth was 75.8% (inactive). With `CN(C)C(=O)OCc1nc2c(N3CCOCC3)nc(-c3ccccc3)nc2n1C` the growth was -31.1% (active). For `FCc1nc2nc(Cl)c(Cl)nc2[nH]1`, the growth was 104% (inactive). In the case of `COc1cc(/C=C/C(=O)c2c(C)oc3nc[nH]c(=O)c23)ccc1O`, the growth is reported as 100% (inactive). For `COc1cc(NCC(O)CN(CC(C)C)C2CCCC2)c2ncccc2c1` (stereo not given), the growth was 89.5% (inactive). With `Clc1cc(Cl)cc(N2N=C(c3cccc(Nc4ccncc4)c3)CC2c2ccc(Br)cc2)c1` (stereo not given) the growth was 112% (inactive). With `CSc1nnc2c(=O)n(C)c(=O)n(C)c2n1` the growth was 96.4% (inactive). In the case of `O=C(Nc1nc2ccc(C(=O)N3CCN(c4ccc(Cl)c(Cl)c4)CC3)cc2s1)c1ccc(NCCc2ccccc2)c([N+](=O)[O-])c1`, the growth is reported as 108% (inactive). With `COc1cc(C2CC(c3cccc(Nc4ccncc4)c3)=NN2c2ccc(Cl)cc2)cc(OC)c1OC` (stereo not given) the growth was 107% (inactive). `COc1cccc(C(Cc2ccccc2)Nc2ccccc2)c1OC` (stereo not given) was tested, and the growth was 101% (inactive). For `O=C(O)CCCCCCCCCCCCCCC(=O)O`, the growth was 105% (inactive). `COc1ccc(-c2nc(SC(C)C)nc(NNC(N)=O)c2C#N)cc1` was tested, and the growth was 102% (inactive). For `O=[N+]([O-])c1cccc(-c2nc(-c3ccc(Cl)cc3Cl)cn2-c2ccccc2)c1`, the growth was 176% (inactive). For `CN(C)C(=O)c1cc2cnc(Nc3ccc(-c4csc5c(=O)cc(N6CCOCC6)oc45)cc3)nc2n1C1CCCC1`, the growth was -79.1% (active). In the case of `COc1cc(CCNc2nc3cc(N)cc(N)c3nc2-c2ccccc2)cc(OC)c1`, the growth is reported as 19.1% (inactive). For `O=S(=O)(c1ccc(N/N=C\c2ccccc2)cc1)c1ccc(N/N=C/c2ccccc2)cc1`, the growth was 105% (inactive). For `O=C1Nc2c(ccc(Cl)c2Cl)/C1=C/c1ccccn1`, the growth was 92.1% (inactive). `CN1CCN(CC#CCNC(=O)[C@]23CCC(C)(C)C[C@H]2C2=CC[C@@H]4[C@@]5(C)Cc6c([nH]c7ccccc67)C(C)(C)[C@@H]5CC[C@@]4(C)[C@]2(C)CC3)CC1` was tested, and the growth was 101% (inactive). `COc1cc(C2NC(c3cc(OC)c(OC)c(OC)c3)C(C#N)(C#N)C2(C#N)C#N)cc(OC)c1OC` (stereo not given) was tested, and the growth was 101% (inactive). For `CNC(=O)c1c(NC(=O)c2ccc(C(C)C)cc2)sc2c(CN(C)C)c(O)ccc12`, the growth was 87.9% (inactive). With `COc1ccc(NC(=O)c2sc3nc(C)c(C(=O)c4ccc(OC)cc4)cc3c2N)cc1` the growth was 49.1% (inactive). In the case of `CC(=O)CCSc1ccc(OC(C)=O)cc1`, the growth is reported as 96.5% (inactive). `CO[C@@H]1[C@H](N(C)C(=O)c2ccccc2)C[C@@H]2O[C@]1(C)n1c3ccccc3c3c4c(c5c6ccccc6n2c5c31)C(=O)NC4=O` was tested, and the growth was 45% (inactive). `Fc1ccc(C2CC(c3cccc(Nc4ccncc4)c3)=NN2c2cc(Cl)cc(Cl)c2)cc1` (stereo not given) was tested, and the growth was 104% (inactive).
